Assay results published in PubChem BioAssay (NCI).
This is part of a sample that, as a whole, favours compounds with a hit. Of some 79,000 tested, about 15% had one in any assay. Activity calls are given as the source filed them. No stated cut-off is given here; in the data, active means growth inhibition above about 70%; inactive means the rest.

Columns and labels:
[1] = NCI Yeast Anticancer Drug Screen. Data for the rad50 strain (AID 155);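 further: 0% = growth of vehicle-only cultures of the same strain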; settings: S. cerevisiae rad50 strain growth inhibition; at 50.0 µM; active compounds read high
Outline: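 Genetically altered yeast (DNA repair pathway); compound treatment; growth inhibition vs vehicle ctrl.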

[2] = NCI Yeast Anticancer Drug Screen. Data for the mec2-1 strain (AID 157); settings: S. cerevisiae mec2-1 strain, at 50.0 µM, active compounds read high
Outline: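 Readout is yeast growth inhibition, normalised to vehicle-treated controls, in the mec2-1 strain exposed to compound.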

[3] = NCI Yeast Anticancer Drug Screen. Data for the sgs1 mgt1 strain (AID 161);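 further: 0% = growth of cultures given vehicle only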; settings: S. cerevisiae sgs1 mgt1 strain, at 50.0 µM, active compounds read high
Outline: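 Percent growth inhibition was derived by comparing compound-exposed mutant yeast with vehicle-exposed cultures. The strain carries alterations in DNA damage repair.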

[4] = NCI Yeast Anticancer Drug Screen. Data for the cln2 rad14 strain (AID 165);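 further: 0% = growth equal to vehicle treated cultures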; settings: S. cerevisiae cln2 rad14 strain, at 50.0 µM, active compounds read high
Outline: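 Relative to vehicle controls, growth inhibition of compound-treated cln2 rad14 yeast was recorded.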

[5] = NCI Yeast Anticancer Drug Screen. Data for the bub3 strain (AID 167); settings: S. cerevisiae bub3 mutant strain, at 50.0 µM, active compounds read high
Outline: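 Yeast carrying a defined mutation is treated with each compound, and growth is compared with that of vehicle-exposed cells to give inhibition.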

[6] = NCI Yeast Anticancer Drug Screen. Data for the mlh1 rad18 strain (AID 175); settings: S. cerevisiae mlh1 rad18 strain growth inhibition; at 50.0 µM; active compounds read high
Outline: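 Test agents were incubated with a yeast strain of defined genotype (DNA damage repair defect). Inhibition of growth was derived by comparison with vehicle-exposed cultures.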

Measured: growth inhibition

Cc1nc(=O)n2c(c1C(=O)Nc1ccc(Cl)cc1)NCC2
inactive: [1] 3.75% | [2] -3.35% | [3] 0.1% | [4] -37.9% | [5] 2.35% | [6] 14.8%

COc1ccc(C(=O)C(C)C(O)C(=O)O)c(O)c1C (centres undefined)
inactive: [1] 8.15% | [2] 14.9% | [3] -1.25% | [4] 2% | [5] -16.5% | [6] 9.15%

O=NC1C2CCC(C2)C1N=O.[Co].[c-]1[c-][c-][cH-][c-]1 (centres undefined)
inactive: [1] 9.4% | [2] 6.45% | [3] 4.7% | [4] 20.4% | [5] 13.6% | [6] 27.9%

CCCCc1c(OCC)cc2n(CC)c3ccccc3n2c1=O
inactive: [1] -8.45% | [2] -9.85% | [3] 0.8% | [4] -10.9% | [5] -45% | [6] -11.9%

O=[N+]([O-])c1ccc2nc(/C=C(\O)c3ccccc3)c(NC34CC5CC(CC(C5)C3)C4)nc2c1
inactive: [1] 16.4% | [2] -17.5% | [3] 13.9% | [4] -39.4% | [5] -17.8% | [6] -2.35%

N#CN=CN1CCN(c2ccccc2)CC1
inactive: [1] 4.8% | [2] -11.2% | [3] -0.15% | [4] -22.6% | [5] -5.4% | [6] -11.9%

Cc1ccccc1NS(=O)(=O)c1c(N)ncn1C
inactive: [1] -5.2% | [2] 3.55% | [3] -0.9% | [4] -29.3% | [5] -0.65% | [6] 5.25%

O=C1C(N=Nc2ccc([N+](=O)[O-])cc2)Sc2nc3ccccc3n21 (centres undefined)
inactive: [1] 25.8% | [2] -39.9% | [3] 7.6% | [4] -14.5% | [5] -2.2% | [6] 12.2%

Nc1ncnc2c1ncn2C1OC(COP(=O)(O)OP(=O)(O)OCC2OC([n+]3cccc(C=O)c3)C(O)C2O)C(O)C1O (centres undefined)
inactive: [1] 10.6% | [2] 4.4% | [3] 6.85% | [4] -4.1% | [5] 0.6% | [6] 12.3%

O=C(NCc1ccco1)Nc1ccccc1Cl
inactive: [1] -24.9% | [2] -0.2% | [3] -6.2% | [4] 45.8% | [5] 4.25% | [6] -11%

CCOC(=O)c1cn(C)c2c1C(=O)C(C(=O)OCC)CCN2C(=O)OCC (centres undefined)
inactive: [1] -1.5% | [2] 9.15% | [3] -11.8% | [4] 8.95% | [5] 1% | [6] -19.6%

c1ccc(-c2ccccc2N=C2N=NN=N2)cc1
inactive: [1] -1% | [2] -6.9% | [3] 2.2% | [4] -16.4% | [5] -13.6% | [6] 6.55%

COC(=O)CC(NC(=O)OCc1ccccc1)C(=O)NCC(=O)NCC(=O)O (centres undefined)
inactive: [1] 15.8% | [2] 12.7% | [3] -5.65% | [4] 14.3% | [5] -4.7% | [6] 2.5%

OC1CCCCC12CC2 (centres undefined)
inactive: [1] 3.85% | [2] 1.5% | [3] 5% | [4] -3.55% | [5] -15.2% | [6] -3.2%

CC(C)NCCC(O)c1cc2ccccc2o1 (centres undefined)
inactive: [1] -12.8% | [2] -4% | [3] -17.6% | [4] -7.1% | [5] -35.5% | [6] 5.15%

CC(=O)Oc1c(C(C)C)cccc1C(C)(C)C
inactive: [1] -10.8% | [2] -9.95% | [3] -1.1% | [4] -14.1% | [5] -34.1% | [6] -13.5%

COC(=O)CCN(CCC(=O)OC)C1CC1
inactive: [1] -23.4% | [2] -14.3% | [3] -13.4% | [4] 19.6% | [5] 3.75% | [6] -20.4%

O=C(NC(=O)c1c(F)cccc1F)Nc1ccc(Cl)nc1
inactive: [1] 8.75% | [2] 5.95% | [3] -0.2% | [4] 2.3% | [5] 21.9% | [6] 10.1%

CCCS(=O)(=O)N1CCC(C)CC1
inactive: [1] 5.7% | [2] -21.1% | [3] 5.85% | [4] -8.65% | [5] -8.55% | [6] 1.6%

CCOC(=O)c1c(-c2ccccc2)c(C)cn1C
inactive: [1] -16.1% | [2] -26% | [3] -24.9% | [4] 11% | [5] -7.75% | [6] 1%

O=C1C(=O)C(c2ccccc2)(c2ccccc2)C(=O)N1c1ccccc1
inactive: [1] 29.6% | [2] 13.2% | [3] 0.9% | [4] 49.6% | [5] 16.4% | [6] -6.7%

CCOc1nc(C)cc(C(=O)OC)c1C#N
inactive: [1] 18.4% | [2] 15.7% | [3] 19.6% | [4] 17.4% | [5] 0.3% | [6] 2%

O=C(O)CC(Cc1ccccc1)C(=O)O (centres undefined)
inactive: [1] 1% | [2] -3.45% | [3] -26.1% | [4] -17.8% | [5] -31.9% | [6] 2.05%

CCC(=O)c1cc(-c2ccccc2)nc2ccc(OC)cc12
inactive: [1] 2.6% | [2] 1.2% | [3] 11.5% | [4] -23.4% | [5] -12.2% | [6] -24.4%

CC1(C)N=C(c2ccccc2)SC1(C)C
inactive: [1] -13.6% | [2] -12.2% | [3] -21.8% | [4] -49.4% | [5] 1.65% | [6] -36.5%

CCOC(=O)CC(C)C(Br)(C(=O)OCC)C(=O)OCC (centres undefined)
inactive: [1] 47.5% | [4] 20.5%
active: [2] 93.5% | [3] 89.4% | [5] 93.4% | [6] 95.4%

O=C(NC1CCCCC1)Oc1ccc[nH]c1=O
inactive: [1] -14.8% | [2] -16.8% | [3] -13.6% | [4] -26.9% | [5] 2.25% | [6] -1.25%

O=C1CSC(=S)N1c1cccc(F)c1
inactive: [1] 32.1% | [2] -10.6% | [3] 2.1% | [4] -27.2% | [5] -18.1% | [6] 3.65%

c1ccc2c(c1)Nc1nsnc1N2
inactive: [1] 3.8% | [2] -9.4% | [3] -6% | [4] 13.8% | [5] 13.2% | [6] 2.25%

C/C(=C/c1ccccc1)C(F)F
inactive: [1] 3.9% | [2] -5.7% | [3] -13% | [4] -7.45% | [5] -11.6% | [6] 8.75%

COc1ccc([N+](=O)[O-])c2c(NCC(O)CO)ccnc12 (centres undefined)
inactive: [1] -0.35% | [2] -11% | [3] -9.7% | [4] -8.2% | [5] -25.1% | [6] -47.2%

C(/Cc1ccc2c(c1)OCO2)=N\NC1=NCCN1
inactive: [1] -8.5% | [2] -0.55% | [3] 1.55% | [4] -19.4% | [5] 5.2% | [6] 18.1%

Cc1c2c(n3c(nc4ccccc43)c1C#N)N(c1ccc(Cl)cc1)CC2
inactive: [1] 1.1% | [2] -1.3% | [3] -10.8% | [4] 7.35% | [5] -6.4% | [6] -15.3%

CC(NC(=O)CNC(=O)CNC(=O)OCc1ccccc1)C(=O)OCc1ccccc1 (centres undefined)
inactive: [1] 4.35% | [2] 1.4% | [3] -3.65% | [4] -3.65% | [5] 1.45% | [6] 5.4%

CCCCN(CCCC)CC(O)c1cc(-c2ccccc2)nc2c(O)cccc12 (centres undefined)
inactive: [1] -28.6% | [2] 22.4% | [3] -18.2% | [4] -14.4% | [5] 3.6% | [6] -12.2%

O=C1OCC/C1=C\c1ccc(Br)cc1
inactive: [1] 7.2% | [2] -10.2% | [3] 3.3% | [4] -29.6% | [5] 7.5% | [6] -1.1%

CCOC(=O)C1CN2C(=O)CCC2C1=O (centres undefined)
inactive: [1] -5.65% | [2] 15.2% | [3] 8.7% | [4] -5.85% | [5] 15.4% | [6] 4.7%

CN(N=O)c1c([N+](=O)[O-])cc2c(c1[N+](=O)[O-])Cc1ccccc1-2
inactive: [1] 0.4% | [2] -4.3% | [3] -8.8% | [4] 17.6% | [5] 14.7% | [6] 19.4%

CCCCCSC1CCCC1
inactive: [1] 35% | [2] -10% | [3] 7.65% | [4] -2.2% | [5] 9.5% | [6] 28.7%
